Pf growth 48h: P. falciparum growth inhibition at 48 hours (one generation); 310,000 compounds, 5.9% hits; P. falciparum luciferase growth in erythrocytes, 48 h; AID 504832; Potency, µM (doses to about 28.7 µM), for inactives: top-dose activity change, negative = inhibition, hits mostly inhibitors; active means well fitted inhibition curve with a large enough effect; inconclusive means small, poorly fitted or top-dose-only effect, or another doubt; inactive means no such curve, though single readings can be large or run the other way; further: potency means the concentration at half of the fitted maximal effect; on the % scale 0 is the no-effect control and ±100 the full control effect
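Parasite viability was followed by luminescence of a genomically integrated firefly luciferase. Cultures held 0.1% parasitemia at 2% hematocrit (final), incubated under 5% CO2 at 37 C.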
Shiga toxin inh: inhibitors of Shiga toxin in Vero cells; Vero cells, Shiga toxin protein synthesis inhibition reporter; inhibition, % at 38.7 µM; 290,000 compounds, 9.2% hits; in the data active means inhibition mostly above about 28%, no sharp cut-off; inactive means mostly below about 43%; further: 0% is about no effect
CHX counter: counter-screen hit for Shiga toxin inhibitors, cycloheximide; cell reporter, cycloheximide protein synthesis inhibition counterscreen; 300,000 compounds, 12% hits; max response, %; in the data active means max response mostly above about 13%, no sharp cut-off; inactive means mostly below about 14%; further: read at 38.3 µM for the half of the compounds with a filed dose; 0% is about no effect
NS1 inh: blocks influenza NS1 protein function; Potency, µM (series often up to 46.1 µM), for the others: top-dose activity, positive = more growth; 270,000 compounds, 0.4% hits; AID 2326; further: potency means the concentration at half of the fitted maximal effect; actives are rising curves; nearly all actives have a fitted effect of over 50% in size
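Read-out: OD600 growth recovery of NS1-expressing budding yeast. Cells grown overnight at 30C in -URA glucose medium, washed, resuspended and diluted 1:100 in 2% galactose assay medium, pH 6.0. Same strain lacking NS1 served as positive control.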
Pf growth 96h: P. falciparum growth inhibition at 96 hour, primary screen for plastid delayed-death inhibitors. P. falciparum luciferase reporter growth, 96 h. Potency, µM (titrated, usually from 28.7 µM), without a hit: at the top dose activity change, negative = inhibition, usual class: inhibitors. 320,000 compounds, 6.9% hits. AID 504834; active means well fitted inhibition curve with a large enough effect; inconclusive means small, poorly fitted or top-dose-only effect, or another doubt; inactive means no such curve, though single readings can be large or run the other way; further: potency means the concentration at half of the fitted maximal effect; on the % scale 0 is the no-effect control and ±100 the full control effect
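Compounds incubated with erythrocytes infected by luciferase-expressing P. falciparum (2% hematocrit, 0.05% parasitemia final) for 96 hours, 37 C in 5% CO2. Growth inhibition scored as decreased luciferase luminescence.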
SARS PLpro yeast: inhibitors of SARS-CoV papain-like protease in yeast; Potency, µM (highest dose often 32.9 µM), for the others: at the top dose activity, positive = growth rescue, actives largely listed as activators; S. cerevisiae expressing SARS-CoV PLpro, growth rescue; AID 485353; 330,000 compounds, 0.19% hits; further: potency means the concentration at half of the fitted maximal effect; 0% is about no effect; nearly all actives have a fitted effect of over 55% in size
Numbers without * were called inactive; [ ] = another dose, or the depositor's remark. Most compounds without a hit are left out; they make up all but 21% or so of the library. Unless noted, the call rests on the fitted dose curve.

What do the screens show for `COc1cccc(OCCOc2ccc(/C=C3/SC(=S)NC3=O)cc2)c1`?
Pf growth 48h: 14%; Shiga toxin inh: 2; CHX counter: -1; NS1 inh: 1%; Pf growth 96h: 38%; SARS PLpro yeast: 1%

What do the screens show for `CCOC(=O)c1ccc(S(=O)(=O)Nc2cc(S(=O)(=O)N3CCOCC3)ccc2O)cc1`?
SARS PLpro yeast: 4%

How did COc1cc(NC(=O)c2ccco2)ccc1NC(=O)C(C)C do in these assays?
Shiga toxin inh: -9; CHX counter: 10; NS1 inh: -7%; Pf growth 96h: -10%; SARS PLpro yeast: -1%

How did Cc1ccc(NC(=O)COC(=O)/C=C/c2cccs2)c(C)c1 do in these assays?
Pf growth 48h: 0%; Shiga toxin inh: 11; CHX counter: -3; NS1 inh: 0%; Pf growth 96h: 26%; SARS PLpro yeast: 8%

Results for Cc1cc(C)cc(NC(=O)C2CCN(C(=O)c3cccs3)CC2)c1 ?
Pf growth 48h: -4%; Shiga toxin inh: -6; CHX counter: 3; NS1 inh: -19%; Pf growth 96h: 1%; SARS PLpro yeast: 2%

How did ClCC1CO1 (stereo not given) do in these assays?
Pf growth 48h: 12%; Pf growth 96h: 3%

Results for CC(C)[C@H](NC(=O)OCc1ccccc1)C(=O)NC(C=O)Cc1ccccc1 (stereo not given in full) ?
Pf growth 48h: 1.3µM*; Pf growth 96h: 3.7µM*

What do the screens show for `O=C(COC(=O)c1c(F)cccc1F)Nc1ccc2c(c1)OCO2`?
Pf growth 48h: 56%; Pf growth 96h: 35%; SARS PLpro yeast: 4%

Results for c1ccc2sc(NN=C3CCCCCC3)nc2c1 ?
Pf growth 48h: -41%; Shiga toxin inh: 68; CHX counter: 33*; NS1 inh: -7%; Pf growth 96h: -23%; SARS PLpro yeast: -2%

How did O=C(CNCc1ccccc1)NC1C2CC3CC(C2)CC1C3 (stereo not given) do in these assays?
Pf growth 48h: 42%; CHX counter: 14*; NS1 inh: -12%; Pf growth 96h: inconclusive; SARS PLpro yeast: 1%

What do the screens show for `CCN(CC)P(=O)(Nc1ccc(C)cc1Br)c1ccc(N(C)C)cc1NC(=O)c1ccco1` (stereo not given)?
Pf growth 48h: inconclusive; Shiga toxin inh: 17; CHX counter: 14; Pf growth 96h: inconclusive; SARS PLpro yeast: -7%

How did CCOC(=O)Cn1c(=NC(=O)c2ccc([N+](=O)[O-])s2)sc2ccccc21 do in these assays?
Pf growth 48h: 9.3µM*; Shiga toxin inh: -10; CHX counter: -1; NS1 inh: -34%; Pf growth 96h: 3.7µM*; SARS PLpro yeast: -57%

How did COCC(=O)n1nc(-c2ccc(Cl)cc2)nc1NCc1ccc(F)cc1 do in these assays?
Shiga toxin inh: 48*; CHX counter: 38*; NS1 inh: -4%; Pf growth 96h: 2.9µM*; SARS PLpro yeast: -1%

How did N#C/C(=C\N1CCCCC1)S(=O)(=O)c1ccc(Cl)cc1 do in these assays?
Pf growth 48h: -6%; Shiga toxin inh: -5; CHX counter: -3; NS1 inh: 4%; Pf growth 96h: -6%; SARS PLpro yeast: 2%

What do the screens show for `CC[n+]1ccc(/C=C/c2ccc(N(C)C)cc2)c2ccccc21`?
Pf growth 48h: 0.59µM*; Shiga toxin inh: -24; CHX counter: -5; NS1 inh: -70%; Pf growth 96h: 10%; SARS PLpro yeast: -5%

How did COc1ccc(CN2CCN(CCc3ccccc3)C(CCO)C2)c(O)c1 (stereo not given) do in these assays?
Pf growth 48h: 10µM*; Shiga toxin inh: -8; CHX counter: -2; NS1 inh: 4%; Pf growth 96h: 18%; SARS PLpro yeast: -1%

How did COc1ccccc1OC(C)C(=O)N1CCN(Cc2ccc3c(c2)OCO3)CC1 (stereo not given) do in these assays?
Pf growth 48h: -4%; Shiga toxin inh: -15; CHX counter: -3; NS1 inh: -7%; Pf growth 96h: 14%; SARS PLpro yeast: -3%

What do the screens show for `CCCC[C@]12Cc3cc(C#N)ccc3C(O1)c1c(cc(C)n(-c3ccccc3)c1=O)O2`?
Pf growth 48h: inconclusive; Shiga toxin inh: inactive; CHX counter: 1; NS1 inh: 23%; Pf growth 96h: inconclusive; SARS PLpro yeast: -4%[6.58 µM]

Results for O=C1N=C(N2CCCCC2)S/C1=C\c1ccc(Cl)cc1 ?
Pf growth 48h: inconclusive; CHX counter: 2; NS1 inh: -7%; Pf growth 96h: inconclusive; SARS PLpro yeast: -2%

What do the screens show for `CCOCCCNC(=O)C(c1ccc(OC)cc1)N(Cc1cccs1)C(=O)c1ccccn1` (stereo not given)?
Pf growth 48h: 2%; Shiga toxin inh: 5; CHX counter: 1; Pf growth 96h: 2%; SARS PLpro yeast: 4%

Results for CC#CCCCC(=O)Nc1ccccc1C(=O)O ?
Pf growth 48h: 32%; Shiga toxin inh: 83*; CHX counter: 28*; NS1 inh: 8%; Pf growth 96h: 31%; SARS PLpro yeast: 0%

How did CCOC(=O)C1CCCN(CC(=O)Nc2ccc(C(=O)Nc3ccccc3OC)cc2)C1 (stereo not given) do in these assays?
Pf growth 48h: 12µM*; Pf growth 96h: inconclusive; SARS PLpro yeast: -1%

How did CCC1(C)NC(=O)N(CC(=O)N2N=C(c3ccccc3)CC2c2ccc(OC)cc2)C1=O (stereo not given) do in these assays?
Pf growth 48h: -6%; Shiga toxin inh: -11; CHX counter: 0; NS1 inh: -2%; Pf growth 96h: inconclusive; SARS PLpro yeast: 19%

How did CCCN(CC(=O)Nc1ccc(F)c(F)c1F)C(=O)Cc1ccc(S(=O)(=O)N2CCOCC2)s1 do in these assays?
Pf growth 48h: 12µM*; Pf growth 96h: inconclusive; SARS PLpro yeast: 0%

Results for CCn1c(NCc2ccc(N(C)C)cc2)nc2ccccc21 ?
Pf growth 48h: 47%; Shiga toxin inh: 35*; CHX counter: 30*; NS1 inh: -6%; Pf growth 96h: inconclusive; SARS PLpro yeast: 0%

What do the screens show for `COc1ccc(OCCCn2cc(/C=C3/C(=N)N4C=C(C)SC4=NC3=O)c3ccccc32)cc1`?
Pf growth 48h: 38%; Shiga toxin inh: 36*; CHX counter: 35*; NS1 inh: 10%; Pf growth 96h: -7%; SARS PLpro yeast: 8%

What do the screens show for `C/C(=N\NC(N)=S)C1(C)CC2(CC(C)(C)OC2=O)C(=O)O1` (stereo not given)?
Pf growth 48h: inconclusive; Shiga toxin inh: 17; CHX counter: -1; NS1 inh: 7%; Pf growth 96h: 45%; SARS PLpro yeast: 3%

Results for CC(SCc1ccccc1)C(=O)N/N=C/c1ccc(OCC(=O)NCc2ccco2)cc1 (stereo not given) ?
Pf growth 48h: 4%; Shiga toxin inh: -8; CHX counter: -2; NS1 inh: -9%; Pf growth 96h: 1.7µM*; SARS PLpro yeast: 2%

How did NS(=O)(=O)c1ccc(CCNC(=O)CCCNC(=O)c2ccc(Cl)cc2)cc1 do in these assays?
Pf growth 48h: 0%; Shiga toxin inh: -6; CHX counter: -6; NS1 inh: -7%; Pf growth 96h: 20%; SARS PLpro yeast: 4%

Screening data from PubChem.
